Results: PubChem BioAssay (NCI)
The panel holds about 83,000 compounds, 20% with a hit somewhere; the sample as a whole holds those more often.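 Results are percent growth after 48 hours of single-concentration exposure. 100 means growth as in untreated cells, lower positive values show inhibition; negative values down to -100 show cell death.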 The source made the active and inactive calls. How the source made its calls: active means growth percent below 10; inactive means the rest.

Experiments:
Test in all cases: NCI-60 one-dose screen, 48 h (100 = growth as untreated, 0 = no growth, -100 = all killed)
Settings in all cases: 10 µM
[1] = tested on: SK-MEL-2 melanoma
[2] = tested on: EKVX NSCLC
[3] = tested on: SN12C renal
[4] = tested on: UO-31 renal
[5] = tested on: TK-10 renal
[6] = tested on: ACHN renal
[7] = tested on: CAKI-1 renal
[8] = tested on: A498 renal
[9] = tested on: CCRF-CEM leukemia
[10] = tested on: MOLT-4 leukemia
[11] = tested on: SR leukemia
[12] = tested on: RPMI-8226 leukemia
[13] = tested on: OVCAR-8 ovarian
[14] = tested on: OVCAR-5 ovarian
[15] = tested on: OVCAR-4 ovarian
[16] = tested on: SK-OV-3 ovarian
[17] = tested on: IGROV1 ovarian
[18] = tested on: OVCAR-3 ovarian
[19] = tested on: HS 578T breast
[20] = tested on: NCI/ADR-RES ovarian

Measured: growth

O=C(O)c1ccccc1C(=O)c1cccc2c(F)cccc12
inactive: [1] 103% | [2] 108% | [3] 100% | [4] 87.1% | [5] 110% | [6] 98.2% | [7] 104% | [8] 130% | [9] 92.3% | [10] 93.1% | [11] 115% | [12] 104% | [13] 99% | [14] 110% | [15] 98.4% | [16] 109% | [17] 113% | [18] 117% | [19] 126% | [20] 104%

O=C(CCc1ccccc1)N1CCN(C(=O)CCc2ccccc2)CC1
inactive: [1] 104% | [2] 115% | [3] 96.9% | [4] 60.1% | [5] 111% | [6] 104% | [7] 95.1% | [8] 152% | [9] 88.2% | [10] 88.6% | [11] 94.3% | [12] 92.3% | [13] 96% | [14] 110% | [15] 101% | [16] 115% | [17] 99.7% | [18] 118% | [19] 100% | [20] 108%

COc1cc(C2c3cc4c(cc3C(O)C(CO)C2CO)OCO4)cc(OC)c1OC (stereo not drawn)
active: [2] 7.57% | [8] -0.141% | [11] 6.26% | [18] -44.5% | [19] -8.11%
inactive: [1] 32.2% | [3] 46.1% | [4] 13.4% | [5] 46.7% | [6] 53.9% | [7] 65.9% | [9] 15.6% | [10] 16.8% | [12] 30.1% | [13] 30% | [14] 50.9% | [15] 51% | [16] 15.9% | [17] 13.9% | [20] 79.2%

COc1cc(/C=C/C(=O)c2cc(-c3ccc(C(F)(F)F)cc3)ccc2O)cc(OC)c1OC
active: [9] 7.45% | [12] -9.06%
inactive: [1] 70.1% | [2] 61.2% | [3] 66.7% | [4] 46.7% | [5] 98% | [6] 68.4% | [7] 47.2% | [8] 82.6% | [10] 15.5% | [11] 23.4% | [13] 64.1% | [14] 99.6% | [15] 64.6% | [16] 81.5% | [17] 75.3% | [18] 74.1% | [19] 59.4% | [20] 65.9%

Nc1nc(SCC#CCCl)c2[nH]cnc2n1
active: [4] -6.63% | [7] 9.59%
inactive: [1] 57.2% | [2] 54.4% | [3] 44.8% | [5] 37% | [6] 44% | [8] 53.8% | [9] 23.3% | [10] 35.8% | [11] 29.9% | [12] 36.2% | [13] 71.2% | [14] 90.8% | [15] 43.1% | [16] 49.6% | [17] 25.4% | [18] 54.5% | [19] 73.6% | [20] 67%

S=C(Cc1ccc(-c2ccccc2)cc1)N1CCOCC1
inactive: [1] 88.5% | [2] 95.4% | [3] 99.8% | [4] 83.9% | [5] 99.7% | [6] 98.4% | [7] 90.4% | [8] 82% | [9] 91.8% | [10] 99.7% | [11] 101% | [12] 96.5% | [13] 102% | [15] 101% | [16] 102% | [17] 113% | [18] 104% | [19] 97.8% | [20] 103%

COc1ccc(Cn2cc3c(c2-c2cc(OC)c(OC)c(OC)c2)CCc2cnoc2-3)cc1N
active: [7] 6.52% | [16] 2.09% | [17] 7.25% | [18] 1.74% | [20] 6.71%
inactive: [1] 37.1% | [2] 27.4% | [3] 27.6% | [4] 40.4% | [5] 75.6% | [6] 38.8% | [8] 25% | [9] 23.7% | [10] 24.6% | [12] 25.7% | [13] 28% | [15] 37.6% | [19] 10.4%

CCOc1nc(-c2ccccc2)cc2c(O)c(C(=O)NC(C)C)[nH]c(=O)c12
inactive: [1] 126% | [2] 105% | [3] 114% | [4] 80.2% | [5] 133% | [6] 97.6% | [7] 94.2% | [8] 100% | [9] 58.2% | [10] 99.1% | [11] 94% | [12] 40.1% | [13] 103% | [14] 114% | [15] 118% | [16] 98.6% | [17] 65.4% | [18] 100% | [20] 96.8%

Oc1ccc(/C=N\Nc2ccccn2)c(O)c1
active: [4] -19.7% | [6] 7.03% | [7] -15.3% | [9] 8.18% | [18] -2.36% | [20] 0.0991%
inactive: [1] 46.3% | [2] 33% | [3] 24.1% | [5] 61.6% | [8] 70.7% | [10] 11.2% | [12] 26.2% | [13] 26.6% | [14] 61.4% | [15] 32.7% | [16] 32.4% | [17] 22.7% | [19] 65.8%

NC(=O)C12C(=O)NC(=O)C1(C(=O)O)C21CCCC1 (stereo not drawn)
inactive: [1] 108% | [2] 106% | [3] 101% | [4] 75.8% | [5] 111% | [6] 112% | [7] 112% | [8] 114% | [9] 96.9% | [10] 97.2% | [11] 106% | [12] 94.6% | [13] 104% | [14] 110% | [15] 104% | [16] 116% | [17] 106% | [18] 116% | [20] 114%

O=[N+]([O-])c1ccc2c(c1)Cc1cc(I)ccc1-2
inactive: [1] 109% | [2] 84.6% | [3] 107% | [4] 91.9% | [5] 118% | [6] 110% | [7] 102% | [8] 102% | [9] 96.8% | [10] 91.8% | [12] 98.4% | [13] 118% | [14] 97% | [15] 117% | [16] 123% | [17] 104% | [18] 110% | [19] 101% | [20] 104%

COc1cc(N=C2C(=O)N(Cc3ccccc3)c3ccccc32)cc(OC)c1OC
inactive: [1] 98.3% | [2] 101% | [3] 99.6% | [4] 77.3% | [5] 112% | [6] 97.4% | [7] 83.8% | [8] 108% | [9] 29.5% | [10] 96.9% | [11] 74.5% | [12] 38.4% | [13] 96.6% | [14] 95% | [15] 98.8% | [16] 101% | [17] 86% | [18] 84.4% | [20] 94.6%

CCOC(=O)c1c(O)c2cc(-c3ccccc3)nc(OCC)c2c(=O)n1C
inactive: [1] 87.9% | [2] 96% | [3] 98.7% | [4] 79.6% | [5] 123% | [6] 98.3% | [7] 97.3% | [8] 90.3% | [9] 56% | [10] 107% | [11] 98% | [12] 39.2% | [13] 104% | [14] 104% | [15] 90.1% | [16] 107% | [17] 69.8% | [18] 103% | [19] 93% | [20] 82.2%

CCOC(=O)c1cc2c(n1Cc1ccccc1)-c1oncc1CC2
inactive: [1] 85.7% | [2] 77% | [3] 98.6% | [4] 25.4% | [5] 101% | [6] 82.1% | [7] 36.5% | [8] 48.4% | [9] 53.1% | [10] 25.2% | [11] 13.1% | [12] 67.1% | [13] 97% | [14] 97.4% | [15] 105% | [16] 92% | [17] 42.4% | [20] 45.3%
active: [18] -0.497%

CCCCNC(=O)Oc1ccc(/C(=C(\C)c2ccc(OC)cc2)c2ccc(OCCN3CCCCC3)cc2)cc1
active: [11] -22.9%
inactive: [1] 67.8% | [2] 68.3% | [3] 69.1% | [4] 11.2% | [5] 102% | [6] 78.6% | [7] 60.3% | [8] 71% | [9] 58.5% | [10] 20.1% | [12] 29% | [14] 74.9% | [15] 64.8% | [16] 66.7% | [17] 64.7% | [18] 73.6% | [19] 48.5% | [20] 68.2%

Nc1c(C(=O)Nc2ccccc2F)sc2nc3c(cc12)C(=O)CCC3
active: [7] 4.36% | [8] -1.01% | [20] -4.39%
inactive: [1] 42.6% | [2] 56.3% | [3] 49.8% | [4] 76% | [5] 59.7% | [6] 65.4% | [9] 26.8% | [10] 73.6% | [11] 36.7% | [12] 52% | [13] 58.6% | [14] 71.1% | [16] 13.6% | [18] 16.8% | [19] 37.2%
